We go through 112 molecules from PubChem BioAssay AID588345 (Broad Institute, 2011).

Structures are written as SMILES. About 850 (65%) of roughly 1,300 compounds were called active. Not shown: some 1% with an inconclusive outcome. No rule for the calls is given here. So high a share suggests a set chosen from earlier hits. The list is a sample of the results. Where a call stands in place of a potency, no number is given. Potency and affinity values are given separately.

The target in the experiment is Dual specificity tyrosine-phosphorylation-regulated kinase 1A (Rattus norvegicus) (UniProt Q63470). Description: rat Dyrk1A kinase inhibitors, dose response, biochemical, cherry-pick, plate reader, 2124-01 (AID 588345). The conditions noted are these: Dyrk1A kinase biochemical assay; series mostly up to 12 µM.
Regarding `Cc1cc(=O)oc2ccc(OC(=O)c3cccc(S(=O)(=O)N4CCOCC4)c3)cc12`, the call was inactive. Under `CCc1cc2c(NC3CCCC3)ncnc2s1` stands “inactive”.

In the case of `COc1cccc(Nc2nc(NCCO)c3ccccc3n2)c1`, the molecule was classed as inactive.

As to `CCCCCC1CC(CC(C)C(=O)Nc2nncs2)C(=O)O1` (configuration not stated), the outcome was inactive.

Regarding `CCC(C)NC(=O)C1CCCN(S(=O)(=O)c2ccc3c(c2)CC(C)N3C(=O)C2CC2)C1` (configuration not stated), the call was inactive.

For `Clc1ccc(C2CC(c3cccs3)n3ncnc3N2)c(Cl)c1` (configuration not stated), the molecule was classed as inactive. Under `O=C(Cn1c(-c2cncs2)nc2ccccc21)NCc1ccccc1` stands “inactive”; under `Cn1c(=O)[nH]c2cc3ccccc3cc21`, “inactive”. In the case of `S=c1sc2ccccc2n1CCc1ccncc1` it was “inactive”; in that of `COc1ccc(N(CC(=O)Nc2ccc3c(c2)OCCO3)S(=O)(=O)c2c(C)nn(C)c2C)cc1`, “inactive”. In the case of `CC(C)(C)C1=Nn2c(nnc2-c2ccccc2F)SC1` it was “inactive”. Consider `O=C(Nc1ccc2cn[nH]c2c1)c1c(Cl)cccc1Cl`, for which the call was inactive. Under `COc1ccc(N/C=C2\C(=O)CCc3c2oc2cc(Cl)c(O)c(Cl)c32)cc1` stands “inactive”; under `Oc1c(Cl)c(Cl)c2ncccc2c1Cl`, “inactive”; under `Oc1cccc2c(-c3nn[nH]n3)ccnc12`, “inactive”. In the case of `Fc1ccccc1-c1nc(-c2ccc(-c3nn[nH]n3)cc2)no1` it was “inactive”; in that of `COc1ccc(-c2cn[nH]c2C)cc1`, “inactive”; in that of `Cc1cc(C)c(CN2CCN(C(=O)Cn3ccc(N)nc3=O)CC2)c(C)c1`, “inactive”.

As for `CCCCCCCCCCCCN1[C@@H](CC(=O)OC)c2cc(C(F)(F)F)ccc2S1(=O)=O`, the molecule was classed as inactive. Consider `CC(=O)c1cccc(NC(=O)Nc2ccc3c(c2)N(C)C(=O)CS3)c1`, for which the result was inactive.

In the case of `CSc1nnc(-c2cc3c(-c4ccccc4)nn(C)c3s2)n1C`, the molecule was classed as inactive.

Turning to `Cn1cnc2c(=O)sc3ccccc3c21`, the molecule was called inactive. Under `O=C(C1CC(=O)N(C2CCCC2)C1)N1CCN(c2ccc(F)cc2)CC1` (configuration not stated) stands “inactive”. Under `c1csc(CNc2ncnc3ccc(-c4ccc5c(c4)OCCO5)cc23)c1` stands “inactive”. In the case of `O=C(NCc1ccccc1)C1=C[C@H](c2ccccc2)C[C@H](OCc2ccc(CO)cc2)O1` it was “inactive”; in that of `c1ccc(-c2nnc(CSc3ccc4c(c3)OCCO4)o2)cc1`, “inactive”. Take `O=[N+]([O-])c1ccc2c(c1)C(=NO)c1cc(F)ccc1-2`: the outcome was inactive. In the case of `O=C(O)CCC(=O)Nc1ccc(N2CCCCCC2)cc1` it was “inactive”; in that of `Cc1cccc(Nc2nc(N)c([N+](=O)[O-])c(N3CCC(C)CC3)n2)c1`, “inactive”. Turning to `CCC1NC(C(=O)O)Cc2c1[nH]c1ccccc21` (configuration not stated), the call was inactive. In the case of `COC(=O)c1nccc2c1[nH]c1ccccc12` it was “inactive”; in that of `CC(C)C[C@H]1COCCS(=O)(=O)N1Cc1ccc(Cl)c(Cl)c1`, “inactive”. Under `CCOC(=O)Cn1c(-c2cccnc2Cl)nc2ccccc21` stands “inactive”.

For the molecule `O=C(CN1CCOCC1)Nc1nc2ccc([N+](=O)[O-])cc2s1`, the molecule was classed as inactive.

For the molecule `CC1CCc2nc(NC(=O)CN3CCN(Cc4ccc5c(c4)OCO5)CC3)sc2C1` (configuration not stated), the outcome was inactive. In the case of `CC1CCc2nc(NC(=O)c3ccc(N4C(=O)CCC4=O)cc3)sc2C1` (configuration not stated), the molecule was called inactive. In the case of `Cc1noc(C)c1-c1ccc2ncnc(NC(C)c3ccco3)c2c1` (configuration not stated) it was “inactive”; in that of `O=C(Nc1cccc(Cl)c1)ON=C1c2ccccc2-c2ccccc21`, “inactive”.

Consider `CCC(=O)Nc1c(C#N)c2nc3ccccc3nc2n1-c1ccccc1C`, for which the result was inactive. Turning to `Cc1ccc(NC(=S)Nc2ccc3cn[nH]c3c2)cc1`, the molecule was classed as inactive. Under `COc1ccc2c(c1)C(=O)N1[C@H]3c4cc(C)ccc4OC[C@@H]3[C@H](c3ccccc3)[C@]1(C)C(=O)N2` stands “inactive”; under `Cc1c(C(=O)O)sc2nc(-c3cccs3)cc(C(F)(F)F)c12`, “inactive”. Under `O=C1CCCC2=C1Sc1ccc(Cl)cc1N2` stands “inactive”; under `O=C1c2ccccc2S(=O)(=O)N1Cc1nnc(-c2ccccc2Br)o1`, “inactive”.

With `CC(C)=CCc1cc(-c2oc3cc(O)cc(O)c3c(=O)c2O)ccc1O`, the molecule was classed as inactive. Take `O=C(Nc1ncc2c(n1)-c1ccccc1CC2)c1ccc(Cl)cc1`: the call was inactive. Turning to `CCOCCCNC(=O)C(NC(=O)c1ccc(=O)[nH]c1)c1ccc(Cl)cc1` (configuration not stated), the molecule was called inactive.

With `Cc1cccc(C(C)n2nnc3ccccc32)c1O` (configuration not stated), the molecule was classed as inactive. On to `O=c1oc(-c2ccc(O)c(O)c2)cc2cc(O)cc(O)c12`, for which the result was inactive. Under `O=c1cc(-c2ccc(O)cc2)oc2c(O)c(O)c(O)c(O)c12` stands “inactive”. On to `CN(C)CCCOC(=O)COc1ccc(Br)cc1`, for which the call was inactive. Under `CCn1c(NC(=O)c2ccccc2)c(-c2cccs2)c(=O)c2ccccc21` stands “inactive”; under `CCN(CC)C(=O)Oc1ccc2c(c1)O/C(=C\c1ccco1)C2=O`, “inactive”; under `O=c1cc(-c2ccco2)oc2c1ccc1ccccc12`, “inactive”. Under `COc1cc(/C=C2\SC(N)=NC2=O)ccc1O` stands “inactive”; under `OC(c1cc(C(F)(F)F)nc2c(Cl)cc(Cl)cc12)C1CCCCN1` (configuration not stated), “inactive”. Under `O=C(O)c1cccc2c1/C(=N/O)c1ccccc1-2` stands “inactive”; under `CCn1c2ccccc2c2nc3cc(C(=O)O)ccc3nc21`, “inactive”; under `S=C(Nc1cccnc1)Nc1cccc2cnccc12`, “inactive”. Consider `COc1ccc(NC(=S)N(CCc2c(C)[nH]c3ccccc23)Cc2cccnc2)cc1`, for which the molecule was called inactive.

With `Cc1cc2nncn2c2ccccc12`, the outcome was inactive. In the case of `COc1ccc(NC(=O)N(C)C[C@H]2Oc3c(NS(=O)(=O)c4cccs4)cccc3C(=O)N([C@@H](C)CO)C[C@@H]2C)cc1` it was “inactive”; in that of `C[C@@H]1C=C(C(=O)NCc2nc3ccccc3[nH]2)O[C@H](OCCCCO)C1`, “inactive”; in that of `O=C1CN(C(=O)C2CCC(=O)N(CCc3ccc(Cl)cc3)C2)CCN1` (configuration not stated), “inactive”. `COc1ccc2nc(C)c3c(c2c1)OC(C(C)(Cl)Br)C3` (configuration not stated): the result was inactive.

Take `COc1ccc2oc(N)c(C=O)c(=O)c2c1`: the molecule was called inactive. `c1cnc2ncc3sccc3c2c1`: the outcome was inactive.

Turning to `O=c1c(O)c(-c2ccccc2)oc2cc(O)cc(O)c12`, the molecule was called inactive. As to `O=c1c(O)c(-c2cc(O)c(O)c(O)c2)oc2cc(O)cc(O)c12`, the outcome was inactive. Under `Cc1cccc(CNc2ncnc3ccc(-c4ccc5c(c4)OCO5)cc23)c1` stands “inactive”; under `O=C(CN1CCOCC1)Nc1nc2ccc(F)cc2s1`, “inactive”.

For `NC(=O)c1cc2ccc(O)cc2oc1=Nc1ccccc1`, the molecule was classed as inactive.

For the molecule `COc1ccc(OC)c(N=c2oc3cc(O)ccc3cc2C(N)=O)c1`, the outcome was inactive. For `COc1ccc2nc(-n3c(O)c(C4=c5ccccc5=NC4=O)[nH]c3=S)sc2c1`, the call was inactive. For `CC(=O)c1nc2ccccc2n1S(=O)(=O)c1ccc(Cl)cc1`, the call was inactive. As to `O=C(Nc1cccnc1)c1scc2c1OCCO2`, the call was inactive. In the case of `COc1cccc(C(=O)Nc2ccc(F)c(F)c2F)c1` it was “inactive”; in that of `Cc1cc(C(=O)CSc2nn(-c3ccccc3)c(=S)s2)c(C)n1Cc1ccco1`, “inactive”. With `Cc1cc([N+](=O)[O-])nn1Cc1ccccc1F`, the molecule was classed as inactive. Under `CC1CCC(NC(=O)c2cc(S(=O)(=O)N3CCCCC3)c[nH]2)CC1` (configuration not stated) stands “inactive”. Under `CN1CCN(CCNC(=O)c2cc3c(=O)n(C)c4ccccc4c3n2C)CC1` stands “inactive”; under `CN(C)CCNC(=O)c1cc2c(=O)n(C)c3ccccc3c2n1C`, “inactive”. With `O=c1cc[nH]c2c1ccc1cccnc12`, the outcome was inactive. Consider `COc1ccc2[nH]c(C)c(CCN(Cc3cccs3)C(=S)Nc3ccccc3OC)c2c1`, for which the outcome was inactive. As to `CN1CCc2c(sc3nc(NN)n(-c4ccc(Cl)cc4)c(=O)c23)C1`, the outcome was inactive. Consider `O=C(N/N=C/c1ccccn1)c1cc(-c2ccccc2Cl)n[nH]1`, for which the outcome was inactive. Under `CN(C)CCNC(=O)c1cc2c(s1)-c1ccccc1OC2` stands “inactive”. In the case of `O=C(COc1ccccc1)Nc1cccc(-c2nn[nH]n2)c1` it was “inactive”. Under `O=C(Nc1cccc(-c2cn3cccnc3n2)c1)c1ccc(Br)o1` stands “inactive”.

Take `COc1cc(C(C)=O)ccc1Oc1ncnc2c1cnn2-c1ccccc1`: the result was inactive. Under `c1ccc2c(c1)Nc1ccncc1S2` stands “inactive”; under `COc1ccc(-c2csc3ncnc(Sc4nnnn4C)c23)cc1`, “inactive”; under `Cc1ccc2oc(=O)c3cnn(CC(=O)NC4CCCCC4C)c3c2c1` (configuration not stated), “inactive”. In the case of `N=C1S/C(=C\c2ccc(O)cc2)C(=O)N1c1ccc(F)cc1`, the outcome was inactive. Under `Cn1c(=O)c2c(nc(NCc3ccco3)n2CC(O)COc2ccccc2)n(C)c1=O` (configuration not stated) stands “inactive”; under `O=C(NC(Nc1nc2ccc([N+](=O)[O-])cc2s1)(C(F)(F)F)C(F)(F)F)c1ccccc1`, “inactive”; under `O=C(Nc1nc2ccccc2s1)c1ccc(OCC2CCCO2)cc1` (configuration not stated), “inactive”.

With `C=CCn1c(SCC(=O)Nc2nc3ccccc3s2)nc(O)c(CC)c1=O`, the result was inactive. Consider `CC(C)NS(=O)(=O)c1ccc(OCC(=O)N(C)Cc2ccccc2)cc1`, for which the result was inactive. In the case of `COc1ccc(NC(=O)N(C)C[C@H]2Oc3ccc(NC(=O)CCN4CCOCC4)cc3C(=O)N([C@H](C)CO)C[C@@H]2C)cc1` it was “inactive”. Regarding `CC[C@@](C)(NS(=O)(=O)OCC(Cl)(Cl)Cl)c1ccccc1`, the result was inactive. In the case of `O=C1C2C(c3ccccc3)CC=CC2[C@H](c2ccoc2)N1Cc1ccccc1` (some centres not stated) it was “inactive”; in that of `Nc1nc(NCCCN2CCOCC2)nc(Nc2ccccc2)c1[N+](=O)[O-]`, “inactive”; in that of `CCN1CCN(c2nc(Nc3cccc(C)c3)nc(N)c2[N+](=O)[O-])CC1`, “inactive”. On to `O=C(c1ccc(Cl)c(Cl)c1)N1CCC(=O)N(C(COCc2cccc(C(F)(F)F)c2)Cc2ccccc2)CC1` (configuration not stated), for which the call was inactive. In the case of `O=c1c2ccccc2nnn1CSc1nnc(-c2ccc3c(c2)OCO3)o1` it was “inactive”; in that of `O=C(O)c1ccc(-n2cc(-c3cc4ccccc4oc3=O)[nH]c2=S)cc1`, “inactive”.

For the molecule `COc1cccc(/C=C2\Oc3ccc(O)cc3C2=O)c1O`, the molecule was called inactive. For `Oc1ccc(-c2[nH]ncc2-c2nc3ccccc3s2)c(O)c1`, the result was inactive. With `Nc1nc(SCc2ccc([N+](=O)[O-])cc2)c2ncn(C3OC(CO)C(O)C3O)c2n1` (configuration not stated), the outcome was inactive.

For the molecule `CNc1nc2c(N)ncnc2n1[C@H]1O[C@@H](CO)[C@H](O)[C@@H]1O`, the call was inactive.

With `CCC1COCCS(=O)(=O)N1Cc1ccccc1` (configuration not stated), the molecule was called inactive.
